High-throughput results: PubChem BioAssay, several laboratories
The list is not random: actives were taken first. Their share in the collection is about 10%.
INS promoter inh = inhibitors of insulin promoter-driven GFP, primary screen, imaging, TRM-6 cells (human fetal islet line), eGFP reporter, cell count; reporter expression induced with tamoxifen; inhibition, % at 2 µM; 130,000 tested, 0.9% active; AID 1273, 2008;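 active means inhibition above the mean plus 3 SD, with well images judged a real hit on visual review, cut at about 60% in these data, passing the limit was not always enough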
Lmaj promast = Leishmania major promastigote growth inhibition, primary screen | Leishmania major promastigotes, resazurin fluorescence viability | inhibition, % at 10 µM | 200,000 tested, 9% active; in the data active means inhibition above about 50%;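 further: promastigotes grown with compound for 44 hours at 28 °C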
PTEN del growth = growth suppression of PTEN-null HCT116, primary screen, cell-based, CellTiter-Glo; HCT116 PTEN-null viability, 60 h; stronger effect = lower value; viability, % at 10 µM; 140,000 tested, 1.2% active;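 active means viability at or below a set limit, 4 SD under the median of all tested compounds, cut at about 3.7% in these data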;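 further: PTEN knockout HCT116 line with beta catenin targeted HCT116 as companion control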
HCT116 bCat-KO = primary screen for growth suppressors in beta-catenin knockout HCT116 cells (colon tumor, human). HCT116 beta-catenin knockout viability, CellTiter-Glo, 60 h; stronger effect = lower value. viability, % at 10 µM. 140,000 tested, 1.5% active. AID 818, 2007;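 active means viability at or under a set limit, the compound median less 4 SD, cut at about 6% in these data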;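 further: 0% = Hyamine 1622 control at 20 µM and 100% = untreated cell control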
p97 inhibitor = inhibitors of human p97 ATPase, primary screen, biochemical; AID 1481, 2009; inhibition, % at 8 µM; 220,000 tested, 0.42% active; recombinant p97 ATPase, Kinase-Glo ATP luminescence, 3 h; in the data active means inhibition above about 15%;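 further: 0% = DMSO vehicle and 100% = wells lacking enzyme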
ROMK primary = ROMK potassium channel modulators, primary screen, cell-based, thallium flux, MLSMR library; B-score at 10 µM; 130,000 tested, 2% active; ATP-sensitive inward rectifier potassium channel 1 (Homo sapiens), P48048; AID 1918, 2009; Tet-inducible ROMK, thallium flux fluorescence; actives lie on both sides;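 active means signal ratio slope over the read window, or its plate-corrected B-score, at least 3 SD from the plate mean, either direction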;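 further: B-score of the F/F0 ratio slope over 7 to 12 s after thallium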
Target sequence (P48048 whole entry, looked up): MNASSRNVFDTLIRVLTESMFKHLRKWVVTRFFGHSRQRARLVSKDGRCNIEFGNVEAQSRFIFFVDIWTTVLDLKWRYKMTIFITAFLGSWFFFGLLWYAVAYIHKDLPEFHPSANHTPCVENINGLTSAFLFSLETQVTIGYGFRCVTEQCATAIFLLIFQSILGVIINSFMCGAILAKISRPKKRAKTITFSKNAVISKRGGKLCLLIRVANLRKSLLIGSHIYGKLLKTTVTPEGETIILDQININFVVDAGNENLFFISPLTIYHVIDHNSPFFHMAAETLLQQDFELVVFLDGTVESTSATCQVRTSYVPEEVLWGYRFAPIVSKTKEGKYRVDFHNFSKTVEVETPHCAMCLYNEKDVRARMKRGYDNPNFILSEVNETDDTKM
Active calls of the source: *; · = not tested or not shown.

SMILES	INS promoter inh	Lmaj promast	PTEN del growth	HCT116 bCat-KO	p97 inhibitor	ROMK primary
CN1C(=O)c2ccc(NC(=S)NC(=O)C(C)(C)C)cc2C1=O	·	-1	93	95	1	·
O=c1[nH]n(-c2cccc3cccnc23)c(=O)c2ccccc12	0	18	95	106	1	·
Cc1csc(SCC(=O)N(C)CC(=O)Nc2ccc(F)cc2)n1	·	16	·	·	-2	-0.5
COc1ccc(C2=NCC(CSc3nnnn3C)S2)cc1 (centres undefined)	-36	-5	72	63	0	0.061
O=C(CSc1nnnn1C1CCCCC1)N1CCc2ccccc21	8	-3	103	97	-3	·
Cc1cc(C)c2c(N)c(C(=O)NC3CCCC3)sc2n1	·	22	·	·	9	-1.2
CC(=O)Oc1cc2c(cc1Cl)C(c1cccs1)CC1(CC(C)(C)NC(=S)N1)O2 (centres undefined)	·	34	·	·	2	·
Cc1ccccc1CSCC(=O)Nc1c(C)n(C)n(-c2ccccc2)c1=O	22	-4	98	95	-4	·
O=C(c1cccs1)N1CCc2ccccc2C1	·	-5	·	·	-5	-0.85
COc1cc2cc3c(N)c(C(=O)NCc4ccco4)sc3nc2cc1OC	·	81*	50	59	1	·
Cc1cccc(-c2cc3nc4c(c(N5CCC6(CC5)OCCO6)n3n2)CCCC4)c1	-5	65*	·	·	3	-0.16
Cc1ccc2[nH]c3c(=S)nc[nH]c3c2c1	78*	-3	100	90	6	·
Cc1nn(-c2ccccc2)c2c1C(c1ccc(Br)s1)C(C#N)=C(N)O2 (centres undefined)	0	81*	·	·	-3	-0.59
COc1cnc(-c2ccccn2)nc1N(C)C	·	100*	·	·	5	-0.03
O=[N+]([O-])c1cccc(COc2ncnc3cc([N+](=O)[O-])ccc23)c1	·	·	·	·	6	·
Cc1cc2cc3c(cc2nc1SCC(=O)N1c2ccccc2CC1C)OCO3 (centres undefined)	-431	16	54	48	5	·
COc1ccc(C2CC(=O)C3=C(C2)Nc2ncnn2C3c2ccccc2C)c(OC)c1 (centres undefined)	-22	100*	86	92	2	·
CC(C)(C)C(=O)N1CCc2cc(-c3csc(N)n3)ccc21	-25	59*	86	93	2	·
CC1=NN(c2ccc(N)cc2)C(=O)C1	45	-3	110	105	11	0.064
CCN1C/C(=C\c2cccc([N+](=O)[O-])c2)C(=O)/C(=C/c2cccc([N+](=O)[O-])c2)C1	100*	100*	1.4*	1.6*	5	-0.67
COc1ccc(NC(=S)N(CCN(C)C)C(C)c2ccco2)cc1Cl (centres undefined)	13	67*	91	89	3	-0.88
Cc1cccc(-n2nc(C)c3c(C(=O)O)cc(-c4cccs4)nc32)c1	0	-1	·	·	7	0.3
Cc1ccc(C(=O)NCC(=O)OCC(=O)NC2CCS(=O)(=O)C2)cc1C (centres undefined)	-46	52*	93	93	4	-0.0063
Cc1oc(-c2cccs2)nc1CN1CCN(CCC(C)C)C(CCO)C1 (centres undefined)	·	84*	·	·	7	-0.2
COc1ccc(-c2csc(N(CC3CCCO3)C(=O)c3cccs3)n2)cc1 (centres undefined)	30	82*	51	51	2	0.097
SMILES	INS promoter inh	Lmaj promast	PTEN del growth	HCT116 bCat-KO	p97 inhibitor	ROMK primary
CCNc1ccc(C(=O)NN=C2CCCC2)cc1[N+](=O)[O-]	-14	-5	·	·	-1	-1
CC(C)(C)c1ccc(OCC(=O)NCc2ccco2)cc1	-57	71*	103	103	-1	0.01
CCOC(=O)CSc1nc2c(sc(=S)n2Cc2ccco2)c(=O)n1-c1ccccc1	-88	6	89	89	12	-0.42
COc1cc(SC)ccc1C(=O)Nc1ncc(C)s1	7	67*	·	·	-4	-0.28
N#CCc1c(C#N)c(N)nc(N2CCCC(O)C2)c1C#N (centres undefined)	-79	0	·	·	-2	0.22
O=C(CCl)NCc1cc(-c2ccc(Cl)cc2)no1	33	71*	·	·	3	0.076
O=C(CCn1c(SCC(=O)NCc2ccco2)nc2ccccc2c1=O)NCCc1ccccc1	33	7	99	91	2	·
COc1ccc(Cn2cc(F)c(=O)n(CCC(C)C)c2=O)cc1[N+](=O)[O-]	-22	-3	100	96	-7	·
Cn1c(=O)cc(C(=O)N/N=C/c2ccc(F)cc2)[nH]c1=O	·	·	·	·	6	0.042
Cc1nc(C)c(-c2csc(Nc3cccnc3)n2)s1	87*	49	69	85	-5	·
